Reference: the supplement of paper PMC6555819

How the values were obtained:
Experiment in all cases: PBM binding z-score (relative to random genomic background probes); higher = stronger binding; sequences stand for … in GC…GCGATTGACAGCGTAGAATGAAGG
[1] = system: RARb homodimer (NR concentration 270 nM)
Outline: (§1)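 Scanned fluorescence from custom Agilent 4×180K protein-binding microarrays was regression-normalized. Binding z-scores use random background probes as reference. Ligand-free nuclear receptor dimers were incubated on the arrays for 1 h and detected with antibodies against each partner (one per run).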

[2] = system: RARg:RXRa (NR concentration 270 nM, RXRa partner concentration 90 nM)
Outline: as §1

[3] = system: RARg homodimer (NR concentration 270 nM)
Outline: as §1

[4] = system: RXRa DBDmut IVT, anti-RXR (DBD mutation: RXRa K156A/R161A, NR concentration 90 nM)
Outline: as §1

[5] = system: RXRa homodimer (NR concentration 180 nM)
Outline: as §1

[6] = system: THRa:RXRa (NR concentration 90 nM, RXRa partner concentration 90 nM)
Outline: as §1

[7] = system: THRa homodimer (NR concentration 90 nM)
Outline: as §1

[8] = system: VDR homodimer (NR concentration 270 nM)
Outline: as §1

Row | Sequence | PBM binding z-score [1] | PBM binding z-score [2] | PBM binding z-score [3] | PBM binding z-score [4] | PBM binding z-score [5] | PBM binding z-score [6] | PBM binding z-score [7] | PBM binding z-score [8]
1 | ACAGACAGGTGATGAAGCTAACTCAGGCTATCAT | -0.226 | 0.175 | 0.281 | -0.327 | 0.256 | 0.425 | -0.032 | -0.132
2 | CAAACTAGGTCAAGGCCAAAGTCGGTTTGTGCCA | 3.53 | 3.91 | 4.51 | 1.81 | 2.77 | 2.91 | 1.39 | 1.22
3 | TCTTGTAGATCAGCAGGTTCAGAAAGCTGGCCAA | -0.402 | -0.138 | -0.569 | 0.668 | 0.303 | 0.00022 | -0.821 | 1.58
4 | TCTTGTAGATGAACAGGAGGTTAAGAAAGATCGA | 0.252 | 0.473 | 0.0838 | 0.572 | 0.784 | 0.65 | -0.383 | -0.297
5 | TGAATGAGGTTAAAGATCAGGTAACGTGGCGTCG | 0.893 | 2.55 | 1.38 | 0.98 | 3.9 | 3.29 | 1.42 | 0.674
6 | TCTTGTAGATCAATAGAGGTTAAGAAGGTGCGCT | 1.27 | 0.969 | 0.482 | 0.518 | 1.33 | 2.37 | -0.695 | 0.298
7 | TCTAGTTGGTCAATGGTCACACACTCGAAATGCG | 1.54 | 1.02 | 1.31 | 1.16 | 0.996 | 0.262 | 0.437 | 0.178
